Measured values from PubChem BioAssay AID463173 (ICCB-Longwood Screening Facility, Harvard Medical School, 2010).
The whole screen tested about 52,000 compounds, of which about 1,700 (3.3%) were called active. The full list was thinned out, with actives kept by preference. A number with no mark means an inactive call. Cut-off read from the data, not from the text of the source: active = survival mostly below about 52% (no sharp cut-off); inactive = mostly above about 56%.

test system: Wild type; assay: S. aureus survival, RN4220 and DeltatarO strains – OD600, teichoic acid synthesis inhibitors, primary screen (AID 463173); settings: S. aureus RN4220 wild type/DeltatarO growth, OD600, 18 h, active compounds read low, screened at 18.75 µg/mL (by protocol)

Row | Structure (SMILES) | survival
1 | CCc1ccccc1N1CC(c2nc3ccccc3n2CCCOc2ccc(Cl)cc2)CC1=O (stereo not drawn) | 29%
2 | Cc1c(-c2nsc(NC(=O)c3cccc(Cl)c3)n2)nnn1-c1ccccc1C(F)(F)F | -6% (active)
3 | Cc1ccc(NC(=O)Nc2nnc(N3CCCCC3)s2)c(C)c1 | 97%
4 | Cc1ccc(OCc2nc3ccccc3n2Cc2ccccc2Cl)cc1 | 7% (active)
5 | CCOC(=O)c1cc(-c2ccc(C)cc2)nn1Cc1ccccc1 | 0% (active)
6 | Cc1cccc(OC(=O)c2snnc2C)c1C | 80%
7 | CCCc1nc2ccccc2n1CC(O)COc1ccccc1 (stereo not drawn) | 103%
8 | COc1ccc(NC(=O)C2CCN(C(=O)c3sc4nc[nH]c(=O)c4c3C)CC2)c(OC)c1 | 81%
9 | COc1ccccc1Cc1nc2ccccc2nc1SCC(=O)Nc1ccc2c(c1)OCO2 | 45%
10 | COc1cccc(C(=O)Nc2nc(-c3nnn(-c4cc(C)ccc4C)c3C)ns2)c1 | 72%
11 | Cc1ccc(-n2ncc3c(N4CCC(Cc5ccccc5)CC4)ncnc32)cc1 | 70%
12 | CC(C)(C)OC(=O)N1CCC(c2c(C(=O)N3CCN(c4ncccn4)CC3)cnn2-c2cccc(F)c2)CC1 | 134%
13 | Cc1nc2sc(C(=O)Nc3ccc(F)cc3)c(N)c2c(-c2ccc(Br)cc2)c1C(=O)Nc1ccc(Cl)cc1 | 88%
14 | COc1ccc(NC(=O)C(Cc2ccccc2)n2cccc2)c(OC)c1 (stereo not drawn) | 78%
15 | CN1CCc2c(sc(NC(=O)CSc3ccccc3)c2-c2nc3ccccc3s2)C1 | 80%
16 | COc1ccc(N2CCN(C(=O)c3oc4ccccc4c3NC(=O)c3ccccc3OC)CC2)cc1 | 129%
17 | Cc1ccccc1-c1nc(NC(=O)CSc2ncnc3sc4c(c23)CCCC4)ns1 | 88%
18 | Cc1nc2cc(NC(=O)Nc3ccccc3Cl)ccc2n1C | 109%
19 | Cc1ccc(-n2ncc3c(NCCC4=CCCCC4)ncnc32)cc1C | 131%
20 | COc1ccc(CNc2nc(-c3ccc(Cl)cc3)nn2S(=O)(=O)c2ccc(C)cc2)cc1 | 64%
21 | CCC1CCCCN1C(=O)c1ccc2c(c1)N(Cc1cccc(Cl)c1)C(=O)c1ccccc1S2(=O)=O (stereo not drawn) | 73%
22 | CCOC(=O)c1cc(S(=O)(=O)Nc2ccc(OC)c(Cl)c2)[nH]n1 | -6% (active)
23 | CCN(C(=O)C(=O)Nc1ccc2nc3n(c(=O)c2c1)CCCCC3)c1ccc(F)cc1 | 94%
24 | CONc1nc(NC(C)(C)C)nc(OCC#N)n1 | 102%

Row | Structure (SMILES) | survival
25 | CCCN1C2CCCC1CC(NC(=O)c1ccc(F)cc1)C2 (stereo not drawn) | 108%
26 | Oc1cc2ccsc2c2ccccc12 | 18% (active)
27 | Cc1nn(C(=O)COc2ccccc2Br)c(C)c1Sc1ccccc1 | 57%
28 | CC(C)c1ccc(NC(=O)N2c3ccccc3Sc3ccccc32)cc1 | 5% (active)
29 | CCOC(=O)c1c(NC(=O)c2ccc(OCC)c(Br)c2)sc2c1CCCC2 | 67%
30 | CCOC(=O)c1cnc2c(C)c(Cl)ccc2c1Nc1ccc(N2CCOCC2)cc1 | 60%
31 | O=C(CN1CCC(O)(c2ccccc2)CC1)NC1CCCCC1 | 111%
32 | Cc1ccc(C2=NN(CC(=O)NCCCN(CC(C)C)CC(C)C)C(=O)CC2)cc1 | 84%
33 | Cc1ccc(OCC(=O)Nc2c(C(=O)c3ccc(Cl)cc3)oc3ccccc23)cc1C | 129%
34 | COc1ccc(NC(=O)c2cc3c(C)nn(-c4ccccc4)c3s2)c(OC)c1 | 63%
35 | Cc1ccc(CNC(=O)C2CCN(S(=O)(=O)c3cn(C)cn3)CC2)cc1 | 82%
36 | COc1ccc(N2CCN(Cc3nnc(-c4ccc5c(c4)OCO5)o3)CC2)cc1 | 81%
37 | Fc1ccc(Nc2ncnc3onc(-c4ccc(Cl)cc4)c23)cc1Cl | 71%
38 | Cc1ccc(CCNC(=O)c2sc3ncccc3c2-n2c(C)ccc2C)cc1 | 75%
39 | CSc1ccc(C(=O)Nc2ccc(-c3nc4ccccc4s3)c(O)c2)cc1 | 0% (active)
40 | COc1ccccc1CCNC(=O)c1cc2c(=O)n3cccc(C)c3nc2n1C | 85%
41 | Cc1ccc(Nc2c(-c3ccc(C)s3)nc3ncccn23)cc1 | 43%
42 | N#Cc1ccccc1NC(=O)C(=O)NCCc1csc2nc(-c3cccc(F)c3)nn12 | 81%
43 | c1ccc2sc(N3CCN(Cc4nnnn4C4CCCC4)CC3)nc2c1 | 104%
44 | Cn1c(=O)c2c(-c3ccccc3)n3c(c2n(C)c1=O)C(c1cc(Cl)ccc1O)Nc1ccccc1-3 (stereo not drawn) | -9% (active)
45 | COC(=O)c1sccc1S(=O)(=O)N(CC(=O)Nc1c(C)cccc1C)c1ccc(C)c(C)c1 | 78%
46 | CCOC(=O)c1cccc(NC(=O)CCCn2c(C)c3cnn(-c4ccccc4)c(=O)c3c2C)c1 | 77%
47 | Cn1nnc2c(N3CCN(c4ccc(F)cc4)CC3)ncnc21 | 80%
48 | CCCCCOc1ccc(Cn2c(=O)oc3ccccc32)cc1 | 120%

Row | Structure (SMILES) | survival
49 | CC(=O)c1cc(-c2ccc(F)cc2)n(CC(=O)Nc2cc(C)cc(C)c2)c1C | 66%
50 | CCc1ccc(CNc2ncc(-c3cccc(OC)c3)n2C)cc1 | 4% (active)
51 | CNC(=O)C1CCN(Cc2cc3ccccc3n2Cc2cccc(C)c2)CC1 | 81%
52 | CCOc1ccccc1NC(=O)CCn1nc(C)c(S(=O)(=O)N2CCCCC2)c1C | 76%
53 | COc1cccc(-c2nc(CS(=O)(=O)CC(=O)N3CCN(c4ccccc4)CC3)c(C)o2)c1 | 94%
54 | CSc1ccc(CCNC(=O)c2cc(C)nc3c2c(C)nn3-c2ccccc2)cc1 | 124%
55 | Cc1ccc(CCNC(=O)C2CCCN(Cc3nc(-c4cccc(Cl)c4)oc3C)C2)cc1 (stereo not drawn) | 9% (active)
56 | CCOc1ccc(CCNC(=O)c2c(C)oc3ncn(C)c(=O)c23)cc1 | 82%
57 | CC(C)OCCCNc1ncnc2sc3c(c12)CCCC3 | 79%
58 | CC1=C(c2ccc(C(C)C)cc2)S(=O)(=O)N=C1N1CCC(C(=O)NCc2ccc(C)o2)CC1 | 63%
59 | O=C(O)c1ccc(NC(=O)c2ccc(Br)c(S(=O)(=O)N3CCCC3)c2)cc1 | 70%
60 | CCOC(=O)c1cccc(NC(=O)N2CC(CC)Sc3ccccc32)c1 (stereo not drawn) | 84%
61 | COc1cccc(C(=O)c2cn(CC(=O)NCCc3ccccc3)c3nc(C)ccc3c2=O)c1 | 64%
62 | CCn1c2ccccc2c2cc(CN3CCN(Cc4cc(OC)c(O)c(OC)c4)CC3)ccc21 | 54%
63 | COc1cccc(-c2cc(C(F)(F)F)nc(-n3nc(C)c(Br)c3C)n2)c1 | 80%
64 | COc1cc(Cn2c(=O)oc3ccc(C)cc32)ccc1OCCC(C)C | -7% (active)
65 | CCOc1ccc(C(=O)Nc2cccc(C(=O)OCc3cc(=O)n4nc(C5CC5)sc4n3)c2)cc1 | 51%
66 | OCc1nc2ccccc2n1Cc1ccccc1Cl | 111%
67 | COC(=O)c1c(NC(=O)CS(=O)(=O)c2ccc(C)cc2)sc2c1CCCC2 | -6% (active)
68 | Cc1ccc(CN2C(=O)C(=O)c3cc(Br)cc(C)c32)cc1 | 40%
69 | CC1CCc2c(sc3nnn(Cc4ccc(F)cc4)c(=O)c23)C1 (stereo not drawn) | 1% (active)
70 | COc1ccccc1NC(=O)c1cnc(SCC(=O)N2CCOCC2)n(C)c1=O | 77%
71 | CN(CC(=O)Nc1cccc(C#N)c1)S(=O)(=O)c1cc2c(cc1Cl)NC(=O)CO2 | 129%
72 | O=C(Nc1ccc(F)cc1F)C(Cc1ccccc1)N1Cc2ccccc2C1=O (stereo not drawn) | -6% (active)

Row | Structure (SMILES) | survival
73 | Cn1c(=O)c2c(-c3ccccc3)n3c(c2n(C)c1=O)C(c1ccc([N+](=O)[O-])cc1)Nc1ccccc1-3 (stereo not drawn) | 21%
74 | Nc1c(-c2nc(-c3ccc4c(c3)OCO4)cs2)c2ccccn2c1C(=O)c1ccccc1 | 86%
75 | CCOC(=O)c1cc2sccc2n1CC(=O)NC(C)C | 100%
76 | CCOC(=O)C1CCCN(c2c(C(=O)c3ccc(OCC)cc3)cnc3ccccc23)C1 (stereo not drawn) | 0% (active)
77 | CCCn1c(=O)c2sccc2n2c(CCCC(=O)NCCOC)nnc12 | 97%
78 | COc1cccc(NC(=O)N(Cc2nc3ccccc3c(=O)[nH]2)C2CCCCC2)c1 | 122%
79 | Cc1ccc(NC(=O)c2cc(-c3ccc4c(c3)OCO4)on2)cc1 | 105%
80 | CN(C)c1ccc(CNC(=O)CCCN2C(=O)CCn3nc(-c4cn(C)c5ccccc45)cc32)cc1 | -1% (active)
81 | COc1cc(OC)c(Nc2nc3ccccc3nc2-n2nc(C)cc2C)cc1Cl | 80%
82 | COc1ccccc1NC(=O)COC(=O)CC(C)(C)CC1=NS(=O)(=O)c2ccccc2N1 | -3% (active)
83 | CCOc1ccc(CCNC(=O)CSCc2nc(-c3cccc(C)c3)oc2C)cc1OCC | 80%
84 | Cc1cccc(Cn2c(=O)n3nc(-c4ccccc4)nc3c3ccccc32)c1 | -24% (active)
85 | O=C(Nc1ccccc1C(F)(F)F)c1cc(-c2ccc3c(c2)OCCO3)on1 | 113%
86 | CCN(CC)CCN(C(=O)c1ccc(C(=O)OC)cc1)c1nc2ccc(Cl)cc2s1 | -6% (active)
87 | CCCSc1ncc(Cl)c(C(=O)Nc2ccc(S(=O)(=O)N(C)c3ccccc3)cc2)n1 | 84%
88 | COc1ccccc1N1CCN(CC(O)COc2ccc(C)cc2C(C)(C)C)CC1 (stereo not drawn) | 2% (active)
89 | Cc1ccc(NC(=O)C(=O)NCC(c2ccc3c(c2)OCO3)N2CCN(c3ccccc3)CC2)cc1 (stereo not drawn) | 75%
90 | CCc1nn2c(=O)cc(COC(=O)c3cccc(NC(=O)CCc4ccccc4)c3)nc2s1 | 72%
91 | O=C(Nc1ccccc1F)C(Cc1ccccc1)N1Cc2ccccc2C1=O (stereo not drawn) | 75%
92 | COc1ccc2c(CNC3CCCCCC3)c(C(=O)O)n(Cc3ccccc3F)c2c1 | 89%
93 | CCOC(=O)c1cnc(-c2ccccc2)nc1Nc1ccc(C)cc1 | 111%
